Results filed as inconclusive are left out. Activity calls are given as the source filed them. How the source made its calls: active means hit-call score of the fitted dose curve at least 0.9, where 1 is the maximum; inconclusive means response in the unintended direction; inactive means score below 0.9.
How the values were obtained:
[1] = Tanguay_ZF_120hpf_JAW_legacy: (Legacy) Oregon State University Tanguay Lab 120 Hour Post-fertilization zebrafish Assay for Jaw Malformation (AID 2283638)
Summary of the method: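 Wild-type 5D embryos, chorion removed at 4 hpf, dosed singly from 6 hpf; 28C static, sealed, foil-covered, to 120 hpf. Endpoint: jaw defect yes/no (brightfield); mortality excludes scoring.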

[2] = Tanguay_ZF_120hpf_OTIC_legacy: (Legacy) Oregon State University Tanguay Lab 120 Hour Post-fertilization zebrafish Assay for Otic Vesicle Malformation (AID 2283639)
Summary of the method: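 Brightfield scoring at 120 hpf, binary present/absent; DMSO negative control, 5uM trimethyltin chloride positive control. Static exposure at 28C, final DMSO 0.64% (vol/vol). Dead embryos not scored for malformation.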

[3] = Tanguay_ZF_120hpf_BRAI_legacy: (Legacy) Oregon State University Tanguay Lab 120 Hour Post-fertilization zebrafish Assay for Brain Malformation (AID 2283641)
Summary of the method: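 Static exposure of staged wild-type embryos until 120 hpf, kept at 28C with light excluded and final DMSO of 0.64% (vol/vol). Presence or absence of brain malformation was noted under brightfield; mortality precluded scoring.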

[4] = Tanguay_ZF_120hpf_SOMI_legacy: (Legacy) Oregon State University Tanguay Lab 120 Hour Post-fertilization zebrafish Assay for Somite Malformation (AID 2283647)
Summary of the method: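 Somitogenesis defects are recorded as binary calls in whole larvae at 120 hpf after continuous static chemical exposure starting at 6 hpf in dechorionated 5D embryos. DMSO serves as negative control and baseline.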

[5] = Tanguay_ZF_120hpf_CFIN_legacy: (Legacy) Oregon State University Tanguay Lab 120 Hour Post-fertilization zebrafish Assay for Caudal Fin Malformation (AID 2283649)
Summary of the method: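 Single dechorionated 5D wild-type embryos are dosed at 6 hpf (final DMSO 0.64%) and held statically at 28C. Caudal fin malformation is recorded as present or absent at 120 hpf under brightfield, excluding dead embryos.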

[6] = Tanguay_ZF_120hpf_PIG_legacy: (Legacy) Oregon State University Tanguay Lab 120 Hour Post-fertilization zebrafish Assay for Pigmentation Malformation (AID 2283650);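 further: dechorionated Tropical 5D zebrafish embryos exposed singly from 6 to 120 hpf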
Summary of the method: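 Brightfield scoring of pigmentation malformation at 120 hpf, recorded as binary present/absent per larva. Exposure: dechorionated 5D wild-type embryos, one per well, static from 6 hpf at 28C, final DMSO 0.64% (vol/vol). Dead embryos not scored.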

[7] = Tanguay_ZF_120hpf_SWIM_legacy: (Legacy) Oregon State University Tanguay Lab 120 Hour Post-fertilization zebrafish Assay for Swim Bladder Malformation (AID 2283654);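 further: swim bladder malformation in each larva scored yes or no under brightfield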
Summary of the method: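 Tropical 5D embryos dechorionated at 4 hpf; 1 embryo/well from 6 hpf; static, sealed, dark exposure at 28C until 120 hpf; final DMSO 0.64%; 5uM trimethyltin chloride positive control; swim bladder defect recorded yes/no; dead embryos not scored.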

[8] = Tanguay_ZF_120hpf_TRUN_legacy: (Legacy) Oregon State University Tanguay Lab 120 Hour Post-fertilization zebrafish Assay for Truncated Body (AID 2283655)
Summary of the method: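 Single dechorionated zebrafish embryos received test chemical from 6 hpf in 0.64% DMSO, kept at 28C. At 120 hpf, brightfield inspection noted any truncated body.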

[9] = Tanguay_ZF_120hpf_NC_legacy: (Legacy) Oregon State University Tanguay Lab 120 Hour Post-fertilization zebrafish Assay for Notochord and Tail Malformation (AID 2283656)
Summary of the method: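 Binary notochord-distortion calls, made by brightfield inspection, form the read-out; activity is fitted in the positive direction against DMSO. Exposure ran statically from 6 to 120 hpf at 28C with 0.64% DMSO.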

[10] = Tanguay_ZF_120hpf_PE_legacy: (Legacy) Oregon State University Tanguay Lab 120 Hour Post-fertilization zebrafish Assay for Pericardial Edema (AID 2283640)
Summary of the method: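 Zebrafish larvae are exposed from early development to 120 hpf at 28C, with 0.64% DMSO final. Each surviving larva receives a yes/no pericardial edema call by brightfield imaging, analysed relative to the DMSO baseline.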

[11] = Tanguay_ZF_120hpf_PFIN_legacy: (Legacy) Oregon State University Tanguay Lab 120 Hour Post-fertilization zebrafish Assay for Pectoral Fin Malformation (AID 2283648);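 further: each larva judged yes or no for fin defect by brightfield with dead larvae skipped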
Summary of the method: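 Binary pectoral fin malformation call at 120 hpf by brightfield microscopy; 5D wild-type zebrafish, chorion removed at 4 hpf, one embryo per well from 6 hpf, static exposure at 28C; DMSO (0.64% final) as baseline.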

[12] = Tanguay_ZF_120hpf_CIRC_legacy: (Legacy) Oregon State University Tanguay Lab 120 Hour Post-fertilization zebrafish Assay for Circulatory Malformation (AID 2283651)
Summary of the method: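 Static exposure, 6–120 hpf, 28C, sealed and dark; one dechorionated 5D embryo/well; DMSO 0.64% v/v final. Binary circulation endpoint by brightfield; dead embryos not scored.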

[13] = Tanguay_ZF_120hpf_TR_legacy: (Legacy) Oregon State University Tanguay Lab 120 Hour Post-fertilization zebrafish Assay for Touch Response (AID 2283667)
Summary of the method: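 Binary touch-response call at 120 hpf, analysed as gain of signal versus DMSO baseline. Wild-type 5D larvae, static exposure at 28C, 0.64% DMSO final; 5uM trimethyltin chloride as positive control.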

[14] = system: Thyroperoxidase (TPO), gene 54314; test: CCTE_Simmons_AUR_rTPO: CCTE's Amplex UltraRed Assay for Thyroperoxidase (TPO) Inhibition, Simmons Lab (AID 2283662);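 further: potency for loss of signal meaning inhibition of peroxidase activity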
Summary of the method: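 Rat thyroid microsomes (5 ug protein) were incubated with test compound (8 concentrations, 5 nM–87.5 uM final, 0.5% DMSO), 25 uM Amplex UltraRed and 300 uM H2O2 in 200 mM phosphate buffer for 30 min at 37C in the dark; fluorescence read at 544/590 nm.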

[15] = CCTE_Simmons_CellTiterGLO_HEK293T: Viability Assessment in CCTE's Assays for Thyroperoxidase (TPO) Inhibition, Simmons Lab (AID 2283665);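 on AC50: cells exposed to compound for 24 h before readout; actives reduce ATP signal below DMSO vehicle meaning cytotoxicity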
Summary of the method: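 Luminescent ATP readout (CellTiter-Glo, 20 min at room temperature) after 24 hr exposure of HEK293T cells to 5 nM–87.5 uM final compound; signal loss relative to DMSO vehicle indicated cytotoxicity; dichlone titrated as positive control.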

## CC(C)COC(=O)CCCCC(=O)OCC(C)C
[1]
  outcome: inactive
[2]
  outcome: inactive
[3]
  outcome: inactive
[4]
  outcome: inactive
[5]
  outcome: inactive
[6]
  outcome: inactive
[7]
  outcome: inactive
[8]
  outcome: inactive
[9]
  outcome: inactive

## CS(=O)(=O)c1ccc([C@@H](C[C@H]2CCC(=O)C2)C(=O)Nc2cnccn2)cc1Cl
[1]
  outcome: inactive
[2]
  outcome: inactive
[10]
  outcome: inactive
[4]
  outcome: inactive
[11]
  outcome: inactive
[5]
  outcome: inactive
[6]
  outcome: inactive
[12]
  outcome: inactive
[7]
  outcome: inactive
[8]
  outcome: inactive
[9]
  outcome: inactive
[13]
  outcome: inactive

## O=NO
[10]
  outcome: inactive
[4]
  outcome: inactive
[5]
  outcome: inactive
[6]
  outcome: inactive
[12]
  outcome: inactive
[9]
  outcome: inactive
[13]
  outcome: inactive

## Cc1ccc(-c2cc(C(F)(F)F)nn2-c2ccc(S(N)(=O)=O)cc2)cc1
[1]
  outcome: inactive
[10]
  outcome: inactive
[3]
  outcome: inactive
[11]
  outcome: inactive
[5]
  outcome: inactive
[6]
  outcome: inactive
[12]
  outcome: inactive
[7]
  outcome: inactive
[8]
  outcome: inactive
[9]
  outcome: inactive
[13]
  outcome: inactive

## CC(=O)S[C@H](C(=O)N[C@H]1Cc2ccccc2[C@H]2CCC[C@@H](C(=O)O)N2C1=O)C(C)C
[1]
  outcome: inactive
[2]
  outcome: inactive
[10]
  outcome: inactive
[4]
  outcome: inactive
[11]
  outcome: inactive
[7]
  outcome: inactive
[8]
  outcome: inactive
[13]
  outcome: inactive

## O=C1O[C@H]([C@H](O)CO)C(O)=C1O
[1]
  outcome: inactive
[3]
  outcome: inactive
[4]
  outcome: inactive
[11]
  outcome: inactive
[5]
  outcome: inactive
[6]
  outcome: inactive
[12]
  outcome: inactive
[7]
  outcome: inactive
[8]
  outcome: inactive
[9]
  outcome: inactive
[14]
  AC50: 43.8 µM (active)
[15]
  outcome: inactive
[13]
  outcome: inactive

## CC(C)c1cccc(C(C)C)c1
[1]
  outcome: inactive
[2]
  outcome: inactive
[10]
  outcome: inactive
[3]
  outcome: inactive
[5]
  outcome: inactive
[6]
  outcome: inactive
[12]
  outcome: inactive
[8]
  outcome: inactive
[9]
  outcome: inactive
[13]
  outcome: inactive

## CCc1cc(C2=C(C(=O)O)N(c3ccccc3C(F)(F)F)S(=O)(=O)c3ccccc32)cc2c1OCO2
[1]
  outcome: inactive
[10]
  outcome: inactive
[3]
  outcome: inactive
[11]
  outcome: inactive
[5]
  outcome: inactive
[7]
  outcome: inactive
[8]
  outcome: inactive
[13]
  outcome: inactive

## CN(C)C(=O)NC1(c2ccccc2)CCN(CC[C@@]2(c3ccc(F)c(F)c3)CN(C(=O)c3ccccc3)CCO2)CC1
[1]
  outcome: inactive
[2]
  outcome: inactive
[10]
  outcome: inactive
[4]
  outcome: inactive
[11]
  outcome: inactive
[5]
  outcome: inactive
[6]
  outcome: inactive
[12]
  outcome: inactive
[7]
  outcome: inactive
[8]
  outcome: inactive
[9]
  outcome: inactive
[13]
  outcome: inactive

## CC(=O)OC1CC(C)OC(C)O1 (stereo not drawn)
[1]
  outcome: inactive
[10]
  outcome: inactive
[3]
  outcome: inactive
[4]
  outcome: inactive
[11]
  outcome: inactive
[5]
  outcome: inactive
[6]
  outcome: inactive
[12]
  outcome: inactive
[7]
  outcome: inactive
[8]
  outcome: inactive
[9]
  outcome: inactive
[13]
  outcome: inactive

## Oc1ccccc1O
[10]
  outcome: inactive
[4]
  outcome: inactive
[11]
  outcome: inactive
[5]
  outcome: inactive
[6]
  outcome: inactive
[7]
  outcome: inactive
[8]
  outcome: inactive
[9]
  outcome: inactive
[14]
  AC50: 0.84 µM (active)
[15]
  AC50: 34.4 µM (active)
[13]
  outcome: inactive

## CC(=O)CC(c1ccccc1)c1c(O)c2ccccc2oc1=O (stereo not drawn)
[1]
  outcome: inactive
[4]
  outcome: inactive
[11]
  outcome: inactive
[5]
  outcome: inactive
[6]
  outcome: inactive
[12]
  outcome: inactive
[7]
  outcome: inactive
[8]
  outcome: inactive
[13]
  outcome: inactive

## CC(C)OC(=O)C(C)(C)Oc1ccc(C(=O)c2ccc(Cl)cc2)cc1
[2]
  outcome: inactive
[10]
  outcome: inactive
[5]
  outcome: inactive
[6]
  outcome: inactive
[12]
  outcome: inactive
[7]
  outcome: inactive
[8]
  outcome: inactive
[13]
  outcome: inactive

## CCCCOC(=O)CCCCC(=O)OCCCC
[2]
  outcome: inactive
[10]
  outcome: inactive
[3]
  outcome: inactive
[4]
  outcome: inactive
[11]
  outcome: inactive
[5]
  outcome: inactive
[6]
  outcome: inactive
[7]
  outcome: inactive
[8]
  outcome: inactive
[9]
  outcome: inactive
[13]
  outcome: inactive

## CCCC(=O)O
[10]
  outcome: inactive
[3]
  outcome: inactive
[4]
  outcome: inactive
[11]
  outcome: inactive
[5]
  outcome: inactive
[12]
  outcome: inactive
[7]
  outcome: inactive
[8]
  outcome: inactive
[9]
  outcome: inactive
[13]
  outcome: inactive

## O=Cc1ccccc1C=O
[2]
  outcome: inactive
[10]
  outcome: inactive
[3]
  outcome: inactive
[4]
  outcome: inactive
[5]
  outcome: inactive
[6]
  outcome: inactive
[12]
  outcome: inactive
[8]
  outcome: inactive
[9]
  outcome: inactive
[14]
  AC50: 41.8 µM (active)
[15]
  AC50: 4.91 µM (active)
[13]
  outcome: inactive

## O=C1OC(c2ccc(O)cc2)(c2ccc(O)cc2)c2ccccc21
[1]
  outcome: inactive
[10]
  outcome: inactive
[4]
  outcome: inactive
[11]
  outcome: inactive
[5]
  outcome: inactive
[6]
  outcome: inactive
[12]
  outcome: inactive
[7]
  outcome: inactive
[8]
  outcome: inactive
[9]
  outcome: inactive
[14]
  AC50: 2.99 µM (active)
[15]
  AC50: 43.8 µM (active)
[13]
  outcome: inactive

## COc1ccc(C(=O)Nc2nc3ccccc3c(NCc3ccccc3)c2C#N)cc1
[1]
  outcome: inactive
[3]
  outcome: inactive
[6]
  outcome: inactive
[12]
  outcome: inactive
[7]
  outcome: inactive
[9]
  outcome: inactive
[13]
  outcome: inactive

— PubChem BioAssay (EPA / NIEHS)
